Experimental findings from PubChem BioAssay (NCI) are described below.

Holding throughout (assay): NCI-60 one-dose screen, 48 h (100 = growth as untreated, 0 = no growth, -100 = all killed)
Conditions in all cases: 10 µM unless noted

The test system of test [1] is SR leukemia.
The test system of test [2] is RPMI-8226 leukemia.
Test [3] has as its system OVCAR-8 ovarian.
Test [4] has as its system OVCAR-5 ovarian.
In test [5] the test system is OVCAR-4 ovarian.
In test [6] the test system is SK-OV-3 ovarian.
The test system of test [7] is IGROV1 ovarian.
Test [8] has as its system OVCAR-3 ovarian.
Test [9] relates to HS 578T breast.
Test [10] concerns NCI/ADR-RES ovarian.

About 83,000 compounds went through this panel and 20% of them were active in at least one assay; those are over-represented in the sample as a whole.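 Values shown are percent growth following 48 h exposure of cells in 96-well plates to a single concentration of compound; below 10 was considered active.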 A number with no mark means an inactive call. Calls of active or inactive are those of the source.

With `Cc1nc2sc(C(=O)Nc3cccc(Cl)c3C)c(N)c2cc1C(=O)/C=C/c1ccccc1`, the growth is 14.2% in test [1]; -37.2% (active) in test [2]; -12.5% (active) in test [3]; 8.98% (active) in [4]; 35.5% in [5]; 28.8% in test [6]. In addition, the growth in [7] is -11.8% (active); in [8], -76.6% (active); in test [9], 6.35% (active); in [10], -4.7% (active).
Consider `Cc1c2ccccc2nc2cc3c(cc12)[C@H]1CC[C@]2(C)C(=O)CC[C@H]2[C@@H]1CC3`, for which the growth in [1] is 92.9%; in test [2], 79.5%; in test [3], 92.5%; in [4], 97.6%; in test [5], 95.8%; in [6], 124%. Besides, the growth is 101% in test [7], 104% in [8], 86.3% in test [9] and 103% in test [10].
On to `O=C(c1c[nH]c2ccccc12)c1n[nH]c(=S)n1-c1ccc([N+](=O)[O-])cc1`, for which the growth in test [1] was 92%; in test [2] it was 68.4%; in [3], 97.1%; in test [4], 101%; in [5], 85%; in [6], 95.4%. Also, the growth was 73.1% in test [7], 95.3% in test [8], 92.8% in test [9] and 106% in test [10].
Take `COc1cc2ncnc(Nc3ccc(S(=O)(=O)Nc4nccs4)cc3)c2cc1OCCCN1CCCC1`: the growth in [1] is 99.1%; in [2], 107%; in test [3], 99.7%; in [4], 109%; in test [5], 110%; in [6], 98.6%. The growth in [7] was 110%; in test [8] it was 109%; in test [9], 110%; in test [10], 108%.
On to `O=C(NNc1nc2cc(F)ccc2n2c(CN3CCOCC3)ccc12)c1ccccc1`, for which the growth in test [1] was 3.49% (active); in test [2], 10.9%; in [3], 13.1%; in test [4] it was 28.9%; in [5], -14.9% (active); in test [6] it was 27.5%. The growth is 3.07% (active) in [7], -8.34% (active) in test [8], 57.9% in [9] and 5.25% (active) in test [10].
Regarding `CCOC(=O)c1c(NC(=O)c2ccccc2)sc2c3c(ccc12)OCN(C)C3`, the growth in [1] is -39.6% (active); in [2], -46.2% (active); in test [3] it was 28.5%; in [4], -0.612% (active); in test [5] it was 61.8%; in [6] it was 88.5%. In addition, the growth in test [7] is 18.6%; in [8] it was 52.1%; in test [9] it was 57.9%; in [10], 5.26% (active).
On to `CCOC(=O)c1nnn(-c2no[n+]([O-])c2-c2ccc(OC)cc2)c1COc1cccc2cccnc12`, for which the growth was 6.52% (active) in test [1]; 4.48% (active) in [2]; 0.67% (active) in test [3]; 48.6% in test [4]; 27% in [5]; 12.4% in test [6]. Besides, the growth was 23.5% in test [7], 16.8% in test [8], 24.8% in test [9] and 9.15% (active) in [10].
On to `CN1CC(c2ccc(Br)cc2)C(C(=O)c2ccc(Br)cc2)C12C(=O)Nc1ccccc12` (stereo not given), for which the growth in test [1] is 68.1%; in test [2], 62.3%; in [3] it was 83.8%; in test [4], 82.1%; in test [5], 63.6%; in test [6], 80.8%. The growth was 62.6% in test [7], 79.3% in test [8], 89.3% in [9] and 58.9% in [10].
As to `CCN(CC)CCCNc1cc(OC)c(OC)c2cccnc12`, the growth in test [1] is 41.5%; in test [2] it was 74.4%; in [3], 65.1%; in test [4], 112%; in [5], -10.1% (active); in test [6], 56.3%. Further, the growth is 35.4% in [7], 30.9% in test [8], 74.3% in [9] and 76.6% in test [10].
Consider `CCCOC(=O)Nc1nc2ccc(SCC)cc2s1`, for which the growth in [1] is 25.9%; in [2] it was 85.1%; in test [3], 94.7%; in test [4], 102%; in test [5], 94.2%; in [6] it was 95.8%. The growth in test [7] is 89.5%; in test [8] it was 76.9%; in [9], 93.4%; in test [10] it was 50.5%.
Turning to `COc1ccc(/C=N/NC(=O)Cn2c(-c3ccc(S(C)(=O)=O)cc3)nc3ccccc32)cc1`, the growth in [1] was 100%; in test [2], 105%; in [3], 111%; in test [4], 99.7%; in test [5] it was 117%; in [6], 117%. Besides, the growth in [7] is 91.4%; in test [8] it was 103%; in test [9] it was 92.4%; in test [10], 104%.
Take `CC(C)=CC(=O)N[C@H]1CC[C@]2(C)C3CC[C@]4(C)C(C(C)N(C)C)=CCC4C3CCC2[C@H]1O` (stereo not given in full): the growth was 30.2% in [1]; 5.55% (active) in [2]; 77.6% in test [3]; 101% in test [4]; 7.83% (active) in test [5]; 115% in [6]. The growth was 51.3% in test [7], 31.2% in [8], 57.1% in test [9] and 71.6% in [10].
Take `O=c1oc2c(cc1-c1ccccc1)c(=O)[nH]c1ccccc12`: the growth in test [1] was 108%; in [2] it was 101%; in test [3] it was 95.7%; in test [4], 103%; in [5] it was 99.6%; in [6], 105%. Also, the growth in [7] is 103%; in test [8], 112%; in [9] it was 98.1%; in test [10], 102%.
With `COc1ccc(C(c2cc(OC)c(OC)c(OC)c2)N2CCCCC2)cc1` (stereo not given), the growth was 18.5% in test [1]; 51.2% in test [2]; 50.1% in test [3]; 69.6% in [4]; 69.2% in test [5]; 16.7% in test [6]. Moreover, the growth is 47.1% in test [7], 8.29% (active) in test [8], 16.6% in test [9] and 24% in test [10].
For the compound `CS(=O)/C(C#N)=C\C=C\c1cccc(Cl)c1` (stereo not given), the growth in test [1] is 6.39% (active); in test [2], 2.54% (active); in test [3] it was 26.3%; in [4] it was 34.1%; in test [5], 34.7%; in test [6], 43.7%. For the same compound, the growth is 23.4% in test [7], 10.6% in test [8], 43.2% in test [9] and -44.1% (active) in test [10].
Regarding `COC(=O)/C(CCC=C(C)C)=C1\[C@@H](OC(C)=O)C[C@@]2(C)[C@H]1C/C(=N/O)[C@H]1[C@@]3(C)CC/C(=N\O)[C@@H](C)[C@@H]3CC[C@@]12C`, the growth in test [1] is 66.2%; in [2], 46.3%; in test [3], 90.4%; in [4] it was 135%; in test [5], 97.3%; in test [6], 107%. For the same compound, the growth in test [7] is 100%; in [8], 93.8%; in [9], 94.3%; in test [10], 102%.
Regarding `N#Cc1c(-c2ccccc2)cc(-c2ccccc2)n(CCCCC(=O)NO)c1=O`, the growth is 7.41% (active) in test [1]; 0.83% (active) in test [2]; 15.6% in test [3]; 13.6% in test [4]; 34% in test [5]; 42.1% in test [6]. Besides, the growth in test [7] is 20%; in test [8], 20.5%; in [9], 27.4%; in [10] it was -16.2% (active).
For the compound `c1ccc(Cn2cc3c(c2-c2ccccc2)CCc2cnoc2-3)cc1`, the growth in [1] is 37.3%; in [2] it was 46.7%; in test [3], 84.5%; in test [4] it was 96%; in [5], 86.2%; in [6] it was 88%. The growth was 76.6% in test [7], 56.7% in test [8], 71.5% in [9] and 40.6% in [10].
For `COc1cc(N2C(=O)[C@H](Cl)C2c2ccc(SC)cc2)cc(OC)c1OC` (stereo not given in full), the growth in test [1] is 1.95% (active); in test [2], 3.63% (active); in test [3] it was 8.62% (active); in test [4], 70%; in test [5], 48%; in [6] it was 20.4%. For the same compound, the growth is 27.8% in [7], 3.77% (active) in [8], 25.1% in [9] and -0.874% (active) in test [10].
Turning to `COc1cccc(-c2cn3nc(-c4cn(C)c5ccccc45)sc3n2)c1`, the growth in test [1] was 24.9%; in [2] it was 97%; in test [3], 101%; in [4], 91.4%; in test [5], 93.6%; in test [6], 93.6%. For the same compound, the growth in test [7] is 92.8%; in test [8] it was 99.2%; in test [9], 85.7%; in test [10], 94.3%.
On to `O=C(Nc1ccc(Nc2ccncc2)cc1)c1ccc(Nc2ccnc3ccc([N+](=O)[O-])cc23)cc1`, for which the growth in test [1] was -14.2% (active); in test [2] it was 63.4%; in [3], 104%; in test [4], 105%; in test [5], 84.4%; in test [6], 89.1%. In addition, the growth in test [7] was 97%; in test [8], 93.1%; in test [9], 110%; in test [10], 106%.
Consider `NS(=O)(=O)c1ccc(C(=O)N=Nc2c(O)[nH]c3ccc(Cl)cc23)cc1`, for which the growth was 95.3% in test [1]; 98.5% in test [2]; 95% in test [3]; 110% in test [4]; 99.7% in test [5]; 108% in test [6]. Further, the growth is 98.1% in [7], 113% in test [8], 99.5% in test [9] and 102% in test [10].
On to `Nc1nc2ccccc2c2c(=O)c3cc(Cl)ccc3sc12`, for which the growth was 94.8% in test [1]; 102% in test [2]; 99.2% in test [3]; 97.9% in [4]; 87.9% in [5]; 79.8% in test [6]. The growth in test [7] is 90.2%; in test [8] it was -22.8% (active); in test [9], 100%; in test [10], 108%.
Take `Cc1ccc2nc(-c3ccc(C(=O)N/N=C/c4ccc([N+](=O)[O-])cc4)cc3)[nH]c2c1`: the growth in [1] is 92%; in test [2], 95.6%; in [3] it was 105%; in [4] it was 96.5%; in test [5], 107%; in test [6] it was 109%. For the same compound, the growth in test [7] was 91.3%; in test [8] it was 115%; in [9], 105%; in test [10], 106%.
As to `CCCCCCCCn1ccc2cc(NC(=O)CN3CCN(c4cc(C)nc(Cl)n4)CC3)ccc21`, the growth was 73.3% in test [1]; 73.5% in [2]; 94.9% in [3]; 95.2% in test [4]; 75.2% in [5]; 105% in test [6]. Further, the growth in [7] was 72.5%; in test [8], 108%; in [9] it was 94.2%; in test [10] it was 84.8%.
Consider `CCOC(=O)C1=C(c2ccccc2)N=C2N(c3ccccc3)N=C(C(C)=O)N2C1c1ccc(F)cc1` (stereo not given), for which the growth is 97.1% in [1]; 89.3% in test [2]; 99.3% in test [3]; 102% in [4]; 97.9% in test [5]; 107% in test [6]. Also, the growth was 96.3% in test [7], 105% in [8], 92.1% in test [9] and 109% in [10].
Turning to `Cc1cc2oc(/C=C/c3ccccc3)cc(=O)c2c(C)c1Cl`, the growth in test [1] is 78.3%; in [2], 94%; in test [3], 100%; in [4], 104%; in [5], 99%; in test [6] it was 96.3%. The growth in [7] was 109%; in [8], 108%; in [9] it was 119%; in test [10] it was 97.8%.
